Experimental data taken from PubChem BioAssay.
“And” between values parts separate entries of the source, which are not always exact repeats. Equal values may be shown once.

Test: sensitizers of A549 cells to miR-34 induction, primary screen, imaging, A549 dox-inducible miR-34, nuclei and caspase counts (AID 1347080); also: test concentration not given here
Conditions: A549 miR-34 inducible, Hoechst nuclei count, 48 h; measured here: total cells with miR-34 induction; stronger effect = lower value

| Structure (SMILES) | cell count |
| --- | --- |
| N=C(N)SCCC[C@H](N)C(=O)O | 5850 |
| CC/C=C\C/C=C\C/C=C\C/C=C\CCCCC(=O)O | 5720 |
| CCCCC(C)(C)[C@H](O)/C=C/[C@@H]1[C@@H](C/C=C\CCCC(=O)O)[C@@H](O)C[C@H]1O | 5690 |
| CCCCC(C)(O)C/C=C/[C@H]1[C@H](O)CC(=O)[C@H]1CCCCCCC(=O)OC (stereo not given in full) | 5420 |
| N[C@@H](Cc1ccc(O)c([N+](=O)[O-])c1)C(=O)O | 5730 |
| O=C(O)CCC/C=C\C[C@H]1[C@@H](/C=C/[C@@H](O)CCc2ccccc2)[C@H](O)C[C@@H]1O | 5490 |
| O=C(O)CCC/C=C\C[C@H]1C(=O)C[C@@H](O)[C@@H]1/C=C/[C@@H](O)Cc1ccccc1 | 5810 |
| CCCCC/C=C\C/C=C\CCCCCCCC(=O)OCC(COC(=O)CCCCCCCCCCCCCCC)OC(=O)CCCCCCC/C=C\CCCCCCCC (stereo not given) | 5950 |
| O=C(O)CCC/C=C\C[C@@H]1[C@@H](/C=C/[C@@H](O)C2Cc3ccccc3C2)[C@@H](F)C[C@@H]1O | 4580 |
| CCCCC[C@](C)(O)/C=C/[C@@H]1[C@@H](C/C=C\CCCC(=O)O)[C@@H](O)C[C@H]1O | 5410 |
| OC[C@H]1NC[C@H](O)[C@@H](O)[C@@H]1O | 5000 |
| CCCCCCCCCCCCC/C=C/[C@@H](O)[C@H](COP(=O)(O)O)NC(=O)CCCCCCC | 5610 |
| O=C(O)CCC/C=C\C[C@H]1C(=O)C=C[C@@H]1CC[C@@H](O)CCc1ccccc1 | 6220 |
| CN(C)CCCCCCOc1ccc(-n2ccnc2)cc1 | 5270 and 6380 |
| CCCCC[C@H](O)/C=C/[C@H]1OC(O)C[C@H](O)[C@@H]1CCCCCCC(=O)O (stereo not given in full) | 5640 |
